Measurements: paper PMC11006913
Positions count from the first letter of the chain named.

What was measured:
Test in all cases: PBM; 200 nM protein, PBS
Details in all cases: dsDNA, one strand shown
HOXA4 [1] = molecular target: HOXA4 (Homo sapiens, UniProt Q00056 201-287)
HOXD13 [2] = molecular target: HOXD13 (Homo sapiens, UniProt P35453 263-343)
HOXD13 [3] = molecular target: HOXD13 (Homo sapiens, UniProt P35453 263-343, T313A)
PAX4 [4] = molecular target: T1, PAX4 (Homo sapiens, UniProt O43316 9-242, F177V)
T1 sequence: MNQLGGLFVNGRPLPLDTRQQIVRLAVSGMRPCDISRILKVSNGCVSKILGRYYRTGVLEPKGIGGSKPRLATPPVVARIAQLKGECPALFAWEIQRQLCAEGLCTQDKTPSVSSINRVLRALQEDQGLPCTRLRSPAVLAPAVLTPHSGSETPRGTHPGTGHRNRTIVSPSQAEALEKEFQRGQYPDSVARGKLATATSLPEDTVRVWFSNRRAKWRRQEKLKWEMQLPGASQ

PAX4 [5] = molecular target: T2, PAX4 (Homo sapiens, UniProt O43316 9-242, F177Y)
T2 sequence: T1 sequence with V169Y

PAX4 [6] = molecular target: T3, PAX4 (Homo sapiens, UniProt O43316 9-242, R227W)
T3 sequence: T1 sequence with V169F, R219W

HOXA4 [7] = molecular target: HOXA4 (Homo sapiens, UniProt Q00056 201-287, W262F)
PRRX1 = PRRX1 (Homo sapiens, UniProt P54821 80-166)
NKX2-6 = molecular target: T4, NKX2-6 (Homo sapiens, UniProt A6NCS4 118-204, F151L)
T4 sequence: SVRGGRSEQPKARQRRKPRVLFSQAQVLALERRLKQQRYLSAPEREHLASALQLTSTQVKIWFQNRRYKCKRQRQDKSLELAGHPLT

PROP1 [8] = molecular target: PROP1 (Homo sapiens, UniProt O75360 56-141)
PROP1 [9] = molecular target: PROP1 (Homo sapiens, UniProt O75360 56-141, F88S)
VAX1 [10] = molecular target: VAX1 (Homo sapiens, UniProt Q5SQQ9 86-172)
VAX1 [11] = molecular target: VAX1 (Homo sapiens, UniProt Q5SQQ9 86-172, T142I)
CRX = CRX (Homo sapiens, UniProt O43186 26-111, R41L)
VAX1 [12] = molecular target: VAX1 (Homo sapiens, UniProt Q5SQQ9 86-172, K157R)
HOXC10 = HOXC10 (Homo sapiens, UniProt Q9NYD6 254-340, K271E)
SIX6 = molecular target: T5, SIX6 (Homo sapiens, UniProt O95475 114-200, L167V)
T5 sequence: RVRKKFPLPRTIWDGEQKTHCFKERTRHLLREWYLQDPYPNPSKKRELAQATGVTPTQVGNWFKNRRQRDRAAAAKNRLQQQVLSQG

ALX3 [13] = molecular target: ALX3 (Homo sapiens, UniProt O95076 139-225)
ALX3 [14] = molecular target: ALX3 (Homo sapiens, UniProt O95076 139-225, N203S)
PROP1 [15] = molecular target: PROP1 (Homo sapiens, UniProt O75360 56-141, R99H)
Sequence of PROP1 (Homo sapiens, UniProt O75360 56-141, R99H) (O75360 56-141 R99H): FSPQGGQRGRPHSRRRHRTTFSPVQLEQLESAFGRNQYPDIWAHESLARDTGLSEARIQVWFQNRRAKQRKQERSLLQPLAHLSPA

Sequence of HOXD13 (Homo sapiens, UniProt P35453 263-343, T313A) (P35453 263-343 T313A): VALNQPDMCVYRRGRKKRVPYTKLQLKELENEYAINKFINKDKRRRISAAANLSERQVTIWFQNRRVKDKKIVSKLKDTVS
Sequence of HOXD13 (Homo sapiens, UniProt P35453 263-343) (P35453 263-343): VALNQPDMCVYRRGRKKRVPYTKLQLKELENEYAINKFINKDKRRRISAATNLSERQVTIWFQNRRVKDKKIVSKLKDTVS
Sequence of ALX3 (Homo sapiens, UniProt O95076 139-225) (O95076 139-225): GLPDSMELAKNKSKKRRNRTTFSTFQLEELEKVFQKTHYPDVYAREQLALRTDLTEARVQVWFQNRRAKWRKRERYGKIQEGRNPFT
Sequence of HOXA4 (Homo sapiens, UniProt Q00056 201-287) (Q00056 201-287): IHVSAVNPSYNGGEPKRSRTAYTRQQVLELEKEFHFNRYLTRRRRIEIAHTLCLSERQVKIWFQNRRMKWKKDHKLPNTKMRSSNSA
Sequence of PROP1 (Homo sapiens, UniProt O75360 56-141) (O75360 56-141): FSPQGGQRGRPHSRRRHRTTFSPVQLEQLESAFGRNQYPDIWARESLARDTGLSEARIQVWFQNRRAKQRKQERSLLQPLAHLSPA
Sequence of PROP1 (Homo sapiens, UniProt O75360 56-141, F88S) (O75360 56-141 F88S): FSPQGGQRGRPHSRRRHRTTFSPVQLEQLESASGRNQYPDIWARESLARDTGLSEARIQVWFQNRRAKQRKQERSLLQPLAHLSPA
Sequence of CRX (O43186 26-111 R41L): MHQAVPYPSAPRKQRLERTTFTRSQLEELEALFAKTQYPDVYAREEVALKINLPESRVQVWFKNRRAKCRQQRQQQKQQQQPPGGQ
Sequence of PRRX1 (P54821 80-166): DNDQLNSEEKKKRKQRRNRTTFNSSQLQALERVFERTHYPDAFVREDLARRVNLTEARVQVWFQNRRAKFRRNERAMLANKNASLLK
Sequence of VAX1 (Homo sapiens, UniProt Q5SQQ9 86-172, K157R) (Q5SQQ9 86-172 K157R): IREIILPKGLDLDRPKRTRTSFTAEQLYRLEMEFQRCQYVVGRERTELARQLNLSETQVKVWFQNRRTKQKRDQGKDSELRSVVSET
Sequence of HOXA4 (Homo sapiens, UniProt Q00056 201-287, W262F) (Q00056 201-287 W262F): as the sequence (Q00056 201-287) above, with W62F counted along it
Sequence of VAX1 (Homo sapiens, UniProt Q5SQQ9 86-172, T142I) (Q5SQQ9 86-172 T142I): as the sequence (Q5SQQ9 86-172 K157R) above, with T57I, R72K counted along it
Sequence of VAX1 (Homo sapiens, UniProt Q5SQQ9 86-172) (Q5SQQ9 86-172): as the sequence (Q5SQQ9 86-172 K157R) above, with R72K counted along it
Sequence of HOXC10 (Q9NYD6 254-340 K271E): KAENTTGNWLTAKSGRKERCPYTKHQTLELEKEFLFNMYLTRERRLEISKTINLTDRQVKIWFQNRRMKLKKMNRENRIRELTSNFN
Sequence of ALX3 (Homo sapiens, UniProt O95076 139-225, N203S) (O95076 139-225 N203S): as the sequence (O95076 139-225) above, with N65S counted along it

In the case of ATTCAAGC, the binding signal (HOXA4 [1]) is reported as 11 upbm affinity estimate (log intensity, higher = more binding, comparable within an allelic series).

For TCCTTTAA, the binding signal (HOXA4 [1]) was 11.1 upbm affinity estimate (log intensity, higher = more binding, comparable within an allelic series).

For ATAACTAA, the binding signal (HOXD13 [2]) was 10.9 upbm affinity estimate (log intensity, higher = more binding, comparable within an allelic series) and the binding signal (HOXD13 [3]) was 11 upbm affinity estimate (log intensity, higher = more binding, comparable within an allelic series).

In the case of ATTATATG, the binding signal (PAX4 [4]) is reported as 10.6 upbm affinity estimate (log intensity, higher = more binding, comparable within an allelic series).

With AATCATAT the binding signal (HOXD13 [2]) was 11 upbm affinity estimate (log intensity, higher = more binding, comparable within an allelic series) and the binding signal (HOXD13 [3]) was 11 upbm affinity estimate (log intensity, higher = more binding, comparable within an allelic series).

In the case of CTTAAAAG, the binding signal (HOXA4 [1]) is reported as 10.4 upbm affinity estimate (log intensity, higher = more binding, comparable within an allelic series).

ATAATTCA was tested, and the binding signal (PAX4 [4]) was 10.7 upbm affinity estimate (log intensity, higher = more binding, comparable within an allelic series), the binding signal (PAX4 [5]) was 11.1 upbm affinity estimate (log intensity, higher = more binding, comparable within an allelic series) and the binding signal (PAX4 [6]) was 10.9 upbm affinity estimate (log intensity, higher = more binding, comparable within an allelic series).

For ATCATGTC, the binding signal (HOXA4 [1]) was 11 upbm affinity estimate (log intensity, higher = more binding, comparable within an allelic series) and the binding signal (HOXA4 [7]) was 10.3 upbm affinity estimate (log intensity, higher = more binding, comparable within an allelic series).

With CAAGATAA the binding signal (HOXA4 [1]) was 10.9 upbm affinity estimate (log intensity, higher = more binding, comparable within an allelic series).

AAGATTGT was tested, and the binding signal (HOXA4 [1]) was 10.7 upbm affinity estimate (log intensity, higher = more binding, comparable within an allelic series).

For GATTTGAA, the binding signal (HOXA4 [1]) was 10.8 upbm affinity estimate (log intensity, higher = more binding, comparable within an allelic series).

TAAATGAA was tested, and the binding signal (HOXD13 [2]) was 10.9 upbm affinity estimate (log intensity, higher = more binding, comparable within an allelic series) and the binding signal (HOXD13 [3]) was 10.9 upbm affinity estimate (log intensity, higher = more binding, comparable within an allelic series).

With CATATGTA the binding signal (HOXA4 [1]) was 10.8 upbm affinity estimate (log intensity, higher = more binding, comparable within an allelic series).

AAAATTAA was tested, and the binding signal (HOXD13 [2]) was 10.9 upbm affinity estimate (log intensity, higher = more binding, comparable within an allelic series) and the binding signal (HOXD13 [3]) was 10.8 upbm affinity estimate (log intensity, higher = more binding, comparable within an allelic series).

In the case of ATTAAACA, the binding signal (HOXD13 [2]) is reported as 11.3 upbm affinity estimate (log intensity, higher = more binding, comparable within an allelic series) and the binding signal (HOXD13 [3]) is reported as 11.2 upbm affinity estimate (log intensity, higher = more binding, comparable within an allelic series).

With ACGAAATA the binding signal (HOXA4 [1]) was 10.7 upbm affinity estimate (log intensity, higher = more binding, comparable within an allelic series).

ATTTTAAC was tested, and the binding signal (HOXD13 [2]) was 11.2 upbm affinity estimate (log intensity, higher = more binding, comparable within an allelic series) and the binding signal (PRRX1) was 11.9 upbm affinity estimate (log intensity, higher = more binding, comparable within an allelic series).

With AAGTGTTA the binding signal (HOXD13 [2]) was 10.7 upbm affinity estimate (log intensity, higher = more binding, comparable within an allelic series) and the binding signal (NKX2-6) was 10.7 upbm affinity estimate (log intensity, higher = more binding, comparable within an allelic series).

In the case of TGATAAAA, the binding signal (HOXD13 [2]) is reported as 11.3 upbm affinity estimate (log intensity, higher = more binding, comparable within an allelic series) and the binding signal (HOXD13 [3]) is reported as 11.2 upbm affinity estimate (log intensity, higher = more binding, comparable within an allelic series).

With ATTGTATA the binding signal (PAX4 [4]) was 10.5 upbm affinity estimate (log intensity, higher = more binding, comparable within an allelic series).

With AATATAGT the binding signal (HOXD13 [2]) was 11 upbm affinity estimate (log intensity, higher = more binding, comparable within an allelic series) and the binding signal (HOXD13 [3]) was 11.1 upbm affinity estimate (log intensity, higher = more binding, comparable within an allelic series).

With TAATAGCA the binding signal (HOXD13 [2]) was 11 upbm affinity estimate (log intensity, higher = more binding, comparable within an allelic series), the binding signal (PROP1 [8]) was 9.06 upbm affinity estimate (log intensity, higher = more binding, comparable within an allelic series) and the binding signal (PROP1 [9]) was 7.3 upbm affinity estimate (log intensity, higher = more binding, comparable within an allelic series).

For ATAACGAC, the binding signal (HOXD13 [2]) was 11 upbm affinity estimate (log intensity, higher = more binding, comparable within an allelic series) and the binding signal (HOXD13 [3]) was 10.8 upbm affinity estimate (log intensity, higher = more binding, comparable within an allelic series).

In the case of CGTTATTA, the binding signal (HOXD13 [2]) is reported as 11.2 upbm affinity estimate (log intensity, higher = more binding, comparable within an allelic series) and the binding signal (HOXD13 [3]) is reported as 11.1 upbm affinity estimate (log intensity, higher = more binding, comparable within an allelic series).

For AGTATACA, the binding signal (HOXD13 [2]) was 10.6 upbm affinity estimate (log intensity, higher = more binding, comparable within an allelic series) and the binding signal (HOXD13 [3]) was 10.7 upbm affinity estimate (log intensity, higher = more binding, comparable within an allelic series).

With ATATAATC the binding signal (PAX4 [4]) was 10.6 upbm affinity estimate (log intensity, higher = more binding, comparable within an allelic series), the binding signal (VAX1 [10]) was 10.1 upbm affinity estimate (log intensity, higher = more binding, comparable within an allelic series) and the binding signal (VAX1 [11]) was 10.1 upbm affinity estimate (log intensity, higher = more binding, comparable within an allelic series). The binding signal (CRX) was 12.3 upbm affinity estimate (log intensity, higher = more binding, comparable within an allelic series) and the binding signal (VAX1 [12]) was 9.94 upbm affinity estimate (log intensity, higher = more binding, comparable within an allelic series).

For AGTTTTAT, the binding signal (HOXC10) was 11.3 upbm affinity estimate (log intensity, higher = more binding, comparable within an allelic series).

With ATATACAT the binding signal (PAX4 [4]) was 10.6 upbm affinity estimate (log intensity, higher = more binding, comparable within an allelic series).

With AGATATCT the binding signal (SIX6) was 10.8 upbm affinity estimate (log intensity, higher = more binding, comparable within an allelic series).

In the case of TAATACTA, the binding signal (ALX3 [13]) is reported as 10.2 upbm affinity estimate (log intensity, higher = more binding, comparable within an allelic series).

For AAAAATAA, the binding signal (ALX3 [13]) was 9.76 upbm affinity estimate (log intensity, higher = more binding, comparable within an allelic series).

With CACATAAA the binding signal (HOXD13 [3]) was 11.6 upbm affinity estimate (log intensity, higher = more binding, comparable within an allelic series).

In the case of TCCTTAGA, the binding signal (ALX3 [13]) is reported as 8.33 upbm affinity estimate (log intensity, higher = more binding, comparable within an allelic series).

In the case of ATAATTCG, the binding signal (PAX4 [5]) is reported as 11 upbm affinity estimate (log intensity, higher = more binding, comparable within an allelic series).

GGTTGTTA was tested, and the binding signal (ALX3 [13]) was 9.57 upbm affinity estimate (log intensity, higher = more binding, comparable within an allelic series) and the binding signal (ALX3 [14]) was 8.28 upbm affinity estimate (log intensity, higher = more binding, comparable within an allelic series).

With GGAGCAGA the binding signal (PROP1 [8]) was 6.75 upbm affinity estimate (log intensity, higher = more binding, comparable within an allelic series), the binding signal (PROP1 [15]) was 6.89 upbm affinity estimate (log intensity, higher = more binding, comparable within an allelic series) and the binding signal (PROP1 [9]) was 6.82 upbm affinity estimate (log intensity, higher = more binding, comparable within an allelic series).

For ATAGAAAA, the binding signal (ALX3 [13]) was 8.94 upbm affinity estimate (log intensity, higher = more binding, comparable within an allelic series).

For ATTATGTG, the binding signal (PAX4 [5]) was 10.9 upbm affinity estimate (log intensity, higher = more binding, comparable within an allelic series).

With CTTATAAC the binding signal (ALX3 [13]) was 9.51 upbm affinity estimate (log intensity, higher = more binding, comparable within an allelic series).
